Growth data for 40 molecules are collected here from PubChem BioAssay (NCI).

SMILES strings stand for the structures. This is part of a sample that, as a whole, favours compounds with a hit. Of some 83,000 tested, about 20% had one in any assay.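 Compound tested at a single concentration for 48 hours in 96-well plates; a percent growth value below 10 was scored as active.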 A number with no mark means an inactive call. Activity calls are given as the source filed them.

For this assay, the system named is PC-3 prostate. Put plainly: NCI-60 one-dose screen, 48 h (100 = growth as untreated, 0 = no growth, -100 = all killed). The conditions noted are these: 10 µM unless noted. The procedure:
Growth inhibition of the PC-3 human tumor cell line is measured as a screen for anti-cancer activity. Cells are grown in 96 well plates and exposed to the test compound for 48 hours. Compounds are tested at a single concentration, which is 10^-5 M for most compounds. The reported endpoint is percent growth (GI% or GIPRCNT), where numbers from 0 - 100% represent growth inhibition, and numbers from -100% - 0 represent cell death. For example, a value of 40 represents 60% growth inhibition. A value of 0 means no net growth occurred over the course of the experiment. A value of -40 indicates 40% of cells at the beginning of the experiment died by the end of the experiment. A value of -100 means all cells are dead at the end of the experiment.
NCI-60 Human Tumor Cell Lines Screen was performed using the standard one-dose NCI protocol, which is described in more detail at https://dtp.cancer.gov/discovery_development/nci-60/default.htm.
Compounds with GIPRCNT values below 10 were considered active. Activity score was based on GIPRCNT using the following formula: […]
Score is 0 for GIPRCNT values of 100 or above, 50 for GIPRCNT values of 0, and 100 for GIPRCNT values of -100.
With `CCC(c1ccc(OC)cc1)C(CC)c1ccc(OCC[N+](C)(C)C)cc1` (stereo not given), the growth was 45.3%. To `C=CCOc1ccc(/C(O)=C2\C(=O)C(=O)N(c3nccs3)C2c2ccccc2F)cc1` (stereo not given) belongs 114%; to `O=c1cc(C2NCCc3c2[nH]c2ccccc32)c2c(ccc3ccccc32)o1` (stereo not given), 56%.

Regarding `CC(=O)n1cc([C@H]2CC[C@H](c3cn(C(C)=O)c4ccccc34)c3c2[nH]c2ccccc32)c2ccccc21`, the growth is 53.2%. `Cc1nc2scc(-c3ccccc3)n2c(=O)c1CCO`: the growth was 87.7%. `Cc1cc2c(c(=O)o1)C(c1ccc(OC(=O)N3CCOCC3)cc1)C(C#N)=C(N)O2` (stereo not given): the growth is 103%. To `Cc1cccc(NC(=O)c2sc3nc4c(cc3c2N)CCCC4)c1` belongs 26.6%; to `O=S=Nc1ccc([N+](=O)[O-])cc1`, 96.8%; to `CC(Br)C(OC(=O)c1ccccc1Cl)c1cc2c(cc1Br)OCO2` (stereo not given), 82.8%.

For `COc1cc(OC)c(C(=O)/C=C/c2cccc(C(F)(F)F)c2)c(OC)c1`, the growth was 41.9%. In the case of `Cc1cc(Cl)ccc1OC(C)C(=O)Nc1nnc(C2CC2)s1` (stereo not given) it was 99.2%.

Consider `O=C(Nc1ccc(I)cc1)c1cc([N+](=O)[O-])ccc1O`, for which the growth was 15.3%. In the case of `COc1cc(C2CC(c3c(C)[n+]([O-])c4ccccc4[n+]3[O-])=NN2)cc(OC)c1OC` (stereo not given) it was 102%; in that of `c1ccc([P+](CCC[P+](c2ccccc2)(c2ccccc2)c2ccccc2)(c2ccccc2)c2ccccc2)cc1`, 38%. In the case of `CC(C)(C)OC(=O)N[C@@H](Cc1ccccc1)C(=O)N(Cc1ccccc1)C1(C(=O)NCc2ccccc2)CCN(Cc2ccccc2)CC1` it was 1.58% (active); in that of `CCN(CC)CCCC(C)N=c1cc(Nc2cc(=NC(C)CCCN(CC)CC)c3cc(OC)ccc3o2)oc2ccc(OC)cc12` (stereo not given), -26.4% (active).

Take `N=C(N)c1ccc(-c2ccc(-c3ccc(Cl)cc3)o2)nc1`: the growth is -90% (active). In the case of `COc1ccc(NC(=O)c2cc3ccccc3nc2Nc2cc(OC)c(OC)c(OC)c2)cc1` it was 57.6%. On to `CCOC(=O)c1cc(/C(=N\O)c2cc(OC)c(OC)c(OC)c2)n2cc(C)cc(C)c12`, for which the growth is 41%.

As to `NC(CC(N)C(=O)O)C(=O)O` (stereo not given), the growth was 92.2%.

Turning to `COc1ccc(/C=N/NC(=O)Cn2c(Cc3cccc4ccccc34)nc3ccccc32)cc1`, the growth is 83.2%. To `O=C(CNC(=O)c1cccc2ccccc12)Nc1ccccc1Oc1ccccc1` belongs 2.31% (active). In the case of `O=S(=O)(NCCCNc1cc(-c2cn(-c3ccccc3)nc2-c2cccc(O)c2)ccn1)c1ccc(Br)cc1` it was 4.26% (active). In the case of `COc1cc(NS(C)(=O)=O)ccc1Nc1c2ccc([N+](=O)[O-])cc2nc2c(C)cccc12` it was 8.53% (active). Regarding `O=C(CN1CCN(c2cc3c(cc2F)c(=O)c(C(=O)O)cn3C2CC2)CC1)Nc1ccc(C(=O)/C=C/c2ccc(Cl)cc2)cc1`, the growth was 91.7%. Consider `CN(C)c1nc(N)c(N=O)c(N)n1`, for which the growth was 99.4%. Consider `C/C(=C\c1csc(C)n1)[C@@H]1C[C@@H]2O[C@]2(C)CCC[C@H](C)[C@H](O)[C@@H](C)C(=O)C(C)(C)[C@@H](O)CC(=O)N1`, for which the growth is -63.9% (active). `COc1cc(/C=C\c2cc(OC)c(OC)c(OC)c2)cc(N/C=C\C(=O)c2c[nH]c3ccccc23)c1OC`: the growth was 37.3%. In the case of `NC(=O)NNC(=O)c1ccccc1` it was 96.5%; in that of `CCO/C=N/NC(=O)c1ccncc1`, 97.3%. With `COc1ccc(OC)c(-c2ccc(-c3ccccc3N)c3[nH]c4ccccc4c23)c1`, the growth is 59%. In the case of `Cc1cnc(NC(=O)C(Cc2ccccc2)NC(=O)c2ccccc2)s1` (stereo not given) it was 70.7%; in that of `NCCSC(c1ccccc1)(c1ccccc1)c1ccccc1`, 19.4%; in that of `C=CCN=C1NC(=O)/C(=C/c2cc(C(C)(C)C)c(O)c(C(C)(C)C)c2)S1`, 62.4%.

As for `CCOC(=O)CC/C(C)=N\Nc1ccc([N+](=O)[O-])cc1`, the growth was 49.7%. To `CCCS(=O)(=O)c1nc(NC2CC2)cc(-c2ccc3c(ccn3C3CC(C)(C)NC(C)(C)C3)c2)n1` belongs 17.4%.

With `CCC1CCc2nc3sc(C(=O)Nc4cccc(C)c4)c(N)c3cc2C1` (stereo not given), the growth was 66.7%. To `COc1cc2c3c(c(=O)oc2cc1OS(=O)(=O)c1ccc(C(F)(F)F)cc1)CCCCC3` belongs 68.1%; to `COc1ccc(C2CC(c3cccs3)=NN2c2ccc(S(=O)(=O)NC(=O)Nc3ccc(C)cc3)cc2)cc1` (stereo not given), 86.3%; to `O=[N+]([O-])c1c(S(=O)(=O)O)cc2cc(S(=O)(=O)O)ccc2c1[N+](=O)[O-]`, 100%.
